Assay outcomes: PubChem, National Center for Advancing Translational Sciences (NCATS)
Pf growth 48h: Primary qHTS for delayed death inhibitors of the malarial parasite plastid, 48 hour incubation. Potency, µM (titrated, usually from 28.7 µM), without a hit: at the top dose activity change, negative = inhibition, actives largely listed as inhibitors. AID 504832, 2011. P. falciparum luciferase growth in erythrocytes, 48 h. actives 5.9% (n = 310,000); further: potency means the concentration at half of the fitted maximal effect; on the % scale 0 is the no-effect control and ±100 the full control effect
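A one-generation exposure of luciferase-tagged malaria parasites in RPMI 1640/Albumax erythrocyte culture, 37 C and 5% CO2. Inhibition is inferred from decreased luminescence after adding detection reagent.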
Pf growth 96h: Primary qHTS for delayed death inhibitors of the malarial parasite plastid, 96 hour incubation; P. falciparum luciferase reporter growth, 96 h; Potency, µM (top dose mostly 28.7 µM), without a hit: at the highest dose activity change, negative = inhibition, actives largely listed as inhibitors; actives 6.9% (n = 320,000); AID 504834, 2011; further: potency means the concentration at half of the fitted maximal effect; on the % scale 0 is the no-effect control and ±100 the full control effect
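P. falciparum expressing integrated firefly luciferase, in erythrocytes at 2% hematocrit, 0.05% parasitemia, incubated with compounds 96 h at 37 C, 5% CO2. Growth inhibition read as loss of luminescence; two-generation exposure targets delayed-death apicoplast inhibitors.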
CHX counter: Cycloheximide Counterscreen for Small Molecule Inhibitors of Shiga Toxin. AID 2314, 2010. actives 12% (n = 300,000). cell reporter, cycloheximide protein synthesis inhibition counterscreen. max response, %; in the data active means max response mostly above about 13%, no sharp cut-off; inactive means mostly below about 14%; further: read at 38.3 µM for the half of the compounds with a filed dose; 0% is about no effect
Shiga toxin inh: A qHTS for Small Molecule Inhibitors of Shiga Toxin | AID 2315, 2010 | actives 9.2% (n = 290,000) | Vero cells, Shiga toxin protein synthesis inhibition reporter | inhibition, % at 38.7 µM; in the data active means inhibition mostly above about 28%, no sharp cut-off; inactive means mostly below about 43%; further: 0% is about no effect
An asterisk follows results filed as active; i = inactive; ? = inconclusive; · = no result shown; + = active, no number. Compounds with a hit are over-represented: about 21% of the library has one in this group of screens. Unless noted, the call rests on the fitted dose curve; in most records, active means well fitted inhibition curve with a large enough effect; inconclusive means small, poorly fitted or top-dose-only effect, or another doubt; inactive means no such curve, though single readings can be large or run the other way.

SMILES	Pf growth 48h	Pf growth 96h	CHX counter	Shiga toxin inh
O=C(Nc1ccc2c(c1)CCC2)c1cccs1	-26%	-19%	54*	62*
COc1ccc(C(=O)Nn2c(SCC(=O)c3ccc(Cl)cc3)nc3ccccc3c2=O)cc1	-60%	?	17*	22
Cc1csc(=Nc2cccnc2)n1CC1CCCCC1	?	?	0	10
CCOc1ccc(-c2c(C(=O)N/N=C/C3CCCCC3)nnn2-c2nonc2N)cc1	0%	27%	-4	-6
O=C(C[n+]1cc(-c2ccc(Cl)cc2)n2c1CCCCC2)c1ccccc1	?	?	26*	52*
COCCCn1cnnc1SCc1nc2sc(C(C)=O)c(C)c2c(=O)[nH]1	52%	43%	-3	-8
CN(CC(=O)Nc1ccc(S(=O)(=O)N2CCCC2)cc1)CC(=O)Nc1cccc(F)c1	?	?	-1	2
Cc1ccc(-c2ocnc2C(=O)Nc2nc(C)cs2)cc1	113%	-86%	72*	·
O/N=C/c1cc2ccccc2n1Cc1ccccc1F	2.6µM*	15%	-3	-6
CC(=O)c1cccc(NC(=S)NC(=O)c2cccc(C)c2)c1	141%	12%	40*	83*
COc1ccc(/C=N/NC(=O)CCc2c(C)n[nH]c2C)cc1O	·	-17%	2	20
COc1ccc(CCNC(=O)C(=O)NCC2OCCN2S(=O)(=O)c2ccc(Cl)cc2)cc1OC (stereo not given)	?	30%	-2	-1
O=C(NCCc1ccccn1)c1ccc(OC(F)F)cc1	311%	472%	25*	75*
Cc1ccc(C)c(NC(=O)CN(C)C(=O)c2sccc2C)c1	1%	2%	·	·
COc1ccc(CNC(=O)CN2c3ccccc3S(=O)(=O)c3ccccc32)cc1	-28%	5%	1	1
Cc1cccc2nc(CSc3nc4ccccc4o3)cn12	90%	77%	49*	+
CS(=O)(=O)n1nc(-c2ccc(Cl)cc2)nc1SCc1ccccc1	·	150%	39*	73*
Nc1ccccc1-c1nnc(-c2ccccc2N)n1N	93%	88%	38*	57*
Cc1ccc(C(=O)Nc2ccc(Cl)cc2C)c(Cl)c1	238%	-13%	27*	100*
CCN(C(=O)c1cc2c(s1)-c1ccccc1S(=O)(=O)C2)c1cc(OC)ccc1OC	9.3µM*	?	-1	3
CCc1ccc(/C=C2\SC(=S)N(CCCC(=O)Nc3ccccn3)C2=O)cc1	?	106%	-6	-23
Cc1cc(C(=O)CSc2nc3ccc(Cl)cc3[nH]2)c(C)n1CC1CCCO1 (stereo not given)	·	?	13	44
CN(CCc1ccccc1)Cc1ccccc1[N+](=O)[O-]	·	59%	17*	42
COC(=O)N/N=C/c1ccc(-c2ccc(Cl)cc2Cl)o1	-3%	11%	11*	26
Nn1c(SCc2ccccc2F)nnc1-c1ccncc1	23%	35%	32*	80*
SMILES	Pf growth 48h	Pf growth 96h	CHX counter	Shiga toxin inh
Cc1ccc2nc(N3CCN(C)CC3)c(C=O)c(=O)n2c1	17%	17%	-2	-5
O=C(NCC1CCCO1)C(c1ccco1)N(Cc1ccc(F)cc1)C(=O)CN1C(=O)c2ccccc2S1(=O)=O (stereo not given)	-18%	-8%	-11	-5
CN(C)S(=O)(=O)N1CCC(Oc2cccc(C(=O)N3CCSCC3)c2)CC1	-26%	?	-1	9
CC(C)C(=O)N1CCN(c2nc(-c3ccc(Cl)cc3)cs2)CC1	6%	40%	-2	32
O=C(CCc1nnc2ccc(N3CCCCC3)nn12)NCC1CCN(Cc2ccc(F)cc2)CC1	?	10µM*	13	-3
CCCN1Cc2cccc(C(=O)NC(CC(=O)OCC)c3ccc(OC(C)C)cc3)c2C1=O (stereo not given)	13µM*	-16%	25	43
COc1ccc(/C=C/C(=O)N2CCN(c3ccccn3)CC2)cc1OC	-6%	12µM*	-3	2
Cc1cccc(C2c3[nH]c4ccccc4c3CCN2C(=O)c2ccc(=O)[nH]c2)n1 (stereo not given)	?	-13%	-1	-3
CCOC(=O)C1=NNC(C(=O)c2ccc(C)cc2)C1c1ccc(C)cc1 (stereo not given)	10µM*	22%	5	32
N=c1ccn(Cc2c(Cl)cccc2Cl)cc1	?	?	1	-8
NC(Cc1ccccc1)C(=O)N1CCCCC1 (stereo not given)	4%	-38%	5	13
Nc1nc2c(s1)COc1ccccc1-2	42%	31%	14*	42
O=C(c1c(F)cccc1F)N1CCN(CCOc2ccccc2)CC1	·	1%	1	9
O=C(C1CCCN(S(=O)(=O)c2cccc3nsnc23)C1)N1CCN(c2ccccn2)CC1 (stereo not given)	12µM*	67%	13	-8
Cc1c([N+](=O)[O-])c(C/C=N/O)nn1C	-19%	-49%	1	12
CN1C(=O)C(c2ccccc2[N+](=O)[O-])C(=O)c2ccccc21 (stereo not given)	·	23%	-3	-8
CC(O)CNCCCOc1ccccc1OCc1ccccc1 (stereo not given)	?	28%	0	-17
CCN(Cc1ccccc1)C(=O)c1c(-c2ccccc2Cl)noc1C	?	?	-1	-9
CCn1c(C)nnc1SCC(=O)Nc1ccc(Cl)cc1	66%	-16%	-4	-1
Cc1cc(NS(=O)(=O)c2cc(Cl)sc2Cl)no1	·	20%	-5	-4
CN(C)S(=O)(=O)c1cccc(NC(=S)N/N=C/c2ccco2)c1	3.7µM*	?	14*	25
O=S(=O)(NCc1ccccn1)c1cc(Cl)ccc1Cl	-9%	-29%	-4	-9
COc1ccc(-n2c(C)cc(/C=C3/SC(=S)N(C)C3=O)c2C)cc1	41%	0.33µM*	9	12
CC1=C(C(=O)N2CCCC(C(=O)c3cccc(C(F)(F)F)c3)C2)OCCO1 (stereo not given)	?	13µM*	-2	13
Cn1c(SCC(=O)N2c3ccccc3CCc3ccccc32)nnc1-c1cc2ccccc2cc1O	1.9µM*	-92%	-2	-5
SMILES	Pf growth 48h	Pf growth 96h	CHX counter	Shiga toxin inh
Cc1ccc2nc(NC(=O)c3ccc(N4C(=O)CCC4=O)cc3)sc2c1	83%	?	31*	51*
CCOc1ccccc1C(=O)NCC(=O)NCC(C)(C)N1CCOCC1	-12%	-1%	·	·
Cc1cc(OCCCCCNCCO)cc(C)c1Cl	·	13µM*	1	-9
Clc1ccc2[nH]c3c(N4CCC5(CC4)OCCO5)ncnc3c2c1	?	?	4	3
CCCc1nc(N)c(C#N)c(-c2ccco2)c1CC	8%	·	-4	14
CCc1ccc(/C=C2\Oc3c(ccc(O)c3CN3CCN(CCO)CC3)C2=O)cc1	?	?	0	-3
